Results on three compounds are retold here after PubChem BioAssay (EPA / NIEHS).

Read-out in test [1]: Phosphatase and tensin (PTEN), PTEN (gene 5728)
The experiment in a line: LTEA_HepaRG_PTEN: Life Technologies and Expression Analysis (LTEA) Assay for Phosphatase and tensin (PTEN) using HepaRG (AID 2283523). Conditions: mRNA level, 48 h; actives raise or lower the signal. The essentials: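 Read-out: TaqMan qRT-PCR of PTEN transcript, normalized to three housekeeping genes, fitted in both directions against 0.5% DMSO. Differentiated human HepaRG cultures received chemicals for 48 h, eight-point half-log series topping at 100 uM.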

Read-out in test [2]: solute carrier (SLC22A1), SLC22A1 (gene 6580)
The experiment in a line: LTEA_HepaRG_SLC22A1: Life Technologies and Expression Analysis (LTEA) Assay for solute carrier (SLC22A1) using HepaRG (AID 2283524). Conditions: mRNA level, 48 h; actives raise or lower the signal. The essentials: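 Transcript level of SLC22A1 quantified by qRT-PCR (normalized to three housekeeping genes) after 48 h chemical exposure of HepaRG cells, eight concentrations up to 100 µM, half-log steps, 0.5% DMSO vehicle. Gain or loss relative to DMSO fitted bidirectionally.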

Read-out in test [3]: Pyruvate Dehydrogenase Kinase 4 (PDK4), PDK4 (gene 5166)
Put plainly: LTEA_HepaRG_PDK4: Life Technologies and Expression Analysis (LTEA) Assay for Pyruvate Dehydrogenase Kinase 4 (PDK4) using HepaRG (AID 2283525). The conditions noted are these: mRNA level, 48 h; actives raise or lower the signal. The essentials: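 Readout is qRT-PCR of PDK4 transcript, normalized to three housekeeping genes, with bidirectional fitting against 0.5% DMSO vehicle. Differentiated HepaRG cells were treated 48 h in serum-free induction medium, duplicate wells, eight-point half-log series topping at 100 uM.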

Read-out in test [4]: NAD(P)H dehydrogenase [quinone] 1 (NQO1), NQO1 (gene 1728)
Put plainly: LTEA_HepaRG_NQO1: Life Technologies and Expression Analysis (LTEA) Assay for NAD(P)H dehydrogenase [quinone] 1 (NQO1) using HepaRG (AID 2283526). Conditions: mRNA level, 48 h; actives raise or lower the signal. Put shortly:
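qRT-PCR read-out (Fluidigm TaqMan), normalized to three housekeeping genes, after 48 h chemical exposure of HepaRG cells. Concentrations: eight points, top 100 uM, half-log steps, 0.5% DMSO vehicle. Gain or loss of signal fitted relative to DMSO.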

Read-out in test [5]: Nuclear factor erythroid 2-related factor 2 (Homo sapiens) (UniProt Q16236)
The experiment in a line: LTEA_HepaRG_NFE2L2: Life Technologies and Expression Analysis (LTEA) Assay for Nuclear factor erythroid 2-related factor 2 (NFE2L2) Transcription Factor using HepaRG (AID 2283527).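 Further: TaqMan qRT-PCR transcript level normalised to ACTB GAPDH and POLR2A housekeeping genes.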 The conditions noted are these: mRNA level, 48 h; actives raise or lower the signal. Put shortly: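 NFE2L2 transcript level was read by qRT-PCR (housekeeping ACTB/GAPDH/POLR2A normalisation) after 48 h chemical treatment of HepaRG in serum-free induction medium. Duplicate 8-point half-log curves, top 100 uM, 0.5% DMSO vehicle; up- or down-regulation fitted against vehicle.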

Read-out in test [6]: succinate dehydrogenase complex iron sulfur subunit B (SDHB), SDHB (gene 6390)
The experiment in a line: LTEA_HepaRG_SDHB: Life Technologies and Expression Analysis (LTEA) Assay for succinate dehydrogenase complex iron sulfur subunit B (SDHB) using HepaRG (AID 2283528). The conditions noted are these: mRNA level, 48 h; actives raise or lower the signal. Put shortly: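 Readout is SDHB transcript level by qRT-PCR, normalised to three housekeeping genes and fitted bidirectionally against 0.5% DMSO vehicle. Human HepaRG cells were treated for 48 h at up to 100 uM.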

Read-out in test [7]: Signal transducer and activator of transcription 3 (Homo sapiens) (UniProt P40763)
The experiment in a line: LTEA_HepaRG_STAT3: Life Technologies and Expression Analysis (LTEA) Assay for Signal transducer and activator of transcription (STAT3) using HepaRG (AID 2283529). Conditions: mRNA level, 48 h; actives raise or lower the signal. The essentials:
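STAT3 transcript quantified by qRT-PCR against three housekeeping genes (ACTB, GAPDH, POLR2A), fitted both directions relative to DMSO. HepaRG cultures exposed 48 h to eight half-log concentrations, top 100 uM, 0.5% DMSO, serum-free induction medium.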

Read-out in test [8]: solute carrier (SLCO1B1), SLCO1B1 (gene 10599)
The experiment in a line: LTEA_HepaRG_SLCO1B1: Life Technologies and Expression Analysis (LTEA) Assay for solute carrier (SLCO1B1) using HepaRG (AID 2283530). Conditions: mRNA level, 48 h; actives raise or lower the signal. The essentials:
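Human HepaRG cultures treated for 48 h with an eight-concentration half-log series topping at 100 uM; SLCO1B1 measured by qRT-PCR and fitted bidirectionally relative to DMSO.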

Read-out in test [9]: sulfotransferase 2A1 (SULT2A1), SULT2A1 (gene 6822)
The experiment in a line: LTEA_HepaRG_SULT2A1: Life Technologies and Expression Analysis (LTEA) Assay for sulfotransferase 2A1 (SULT2A1) using HepaRG (AID 2283531). Conditions: mRNA level, 48 h; actives raise or lower the signal. The essentials:
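Gene-expression endpoint in a human liver cell line: SULT2A1 mRNA change after 48 h chemical treatment, curves fitted in both directions relative to 0.5% DMSO vehicle. Concentrations spanned eight half-log steps from 100 uM.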

Read-out in test [10]: Transforming Growth Factor (TGFA), TGFA (gene 7039)
The experiment in a line: LTEA_HepaRG_TGFA: Life Technologies and Expression Analysis (LTEA) Assay for Transforming Growth Factor (TGFA) using HepaRG (AID 2283532). Conditions: mRNA level, 48 h; actives raise or lower the signal. The essentials: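 TGFA transcript quantified by qRT-PCR (Fluidigm arrays) against three housekeeping genes, after 48 hours chemical treatment of HepaRG cells. Top concentration 100 uM with half-log dilutions, 8 points, duplicates, 0.5% DMSO.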

Read-out in test [11]: Transforming Growth Factor (TGFB1), TGFB1 (gene 7040)
The experiment in a line: LTEA_HepaRG_TGFB1: Life Technologies and Expression Analysis (LTEA) Assay for Transforming Growth Factor (TGFB1) Transporter using HepaRG (AID 2283533). The conditions noted are these: mRNA level, 48 h; actives raise or lower the signal. Put shortly:
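Eight-point concentration-response (max 100 uM, half-log) in HepaRG under serum-free induction conditions, 48 h. TGFB1 mRNA by qRT-PCR, housekeeping-normalized.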

Read-out in the next test: TIMP1, TIMP1 (gene 7076)
Put plainly: LTEA_HepaRG_TIMP1: Life Technologies and Expression Analysis (LTEA) Assay for TIMP1 using HepaRG (AID 2283534).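 Further: TaqMan qRT-PCR signal normalized to ACTB GAPDH and POLR2A housekeeping genes.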 Conditions: mRNA level, 48 h; actives raise or lower the signal. Put shortly:
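TIMP1 induction or repression in HepaRG cells after 48 h chemical exposure (eight concentrations, highest 100 uM), assessed by normalized qRT-PCR with bidirectional fitting to DMSO controls.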

Read-out in test [12]: Tumor necrosis factor receptor 1 (TNFRSF1A), TNFRSF1A (gene 7132)
Put plainly: LTEA_HepaRG_TNFRSF1A: Life Technologies and Expression Analysis (LTEA) Assay for Tumor necrosis factor receptor 1 (TNFRSF1A) using HepaRG (AID 2283535). Conditions: mRNA level, 48 h; actives raise or lower the signal. Put shortly: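 Assay uses 48 h chemical treatment of differentiated HepaRG monolayers, tested in duplicate at eight concentrations from 100 uM downward in 0.5% DMSO. mRNA is normalized to ACTB, GAPDH and POLR2A, with induction or suppression fitted relative to vehicle.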

Read-out in test [13]: Cellular tumor antigen p53 (Homo sapiens) (UniProt P04637)
The experiment in a line: LTEA_HepaRG_TP53: Life Technologies and Expression Analysis (LTEA) Assay for Tumor Protein P53 (TP53) using HepaRG (AID 2283537). Conditions: mRNA level, 48 h; actives raise or lower the signal. Put shortly:
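Read-out is TP53 transcript level by microfluidic qRT-PCR, normalised to three housekeeping genes and fitted bidirectionally against DMSO. Human HepaRG cells received compounds for 48 h, highest concentration 100 uM.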

Read-out in test [14]: UDP glucuronosyltransferase (UGT1A1), UGT1A1 (gene 54658)
The experiment in a line: LTEA_HepaRG_UGT1A1: Life Technologies and Expression Analysis (LTEA) Assay for UDP glucuronosyltransferase (UGT1A1) using HepaRG (AID 2283538). Conditions: mRNA level, 48 h; actives raise or lower the signal. The essentials: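 HepaRG, 48 h chemical exposure (top 100 uM, half-log 8-pt, 0.5% DMSO vehicle), duplicate wells; qRT-PCR (TaqMan, Fluidigm array) for UGT1A1 mRNA, housekeeping-normalized; bidirectional curve fit vs DMSO baseline.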

Read-out in test [15]: UDP glucuronosyltransferase (UGT1A6), UGT1A6 (gene 54578)
Put plainly: LTEA_HepaRG_UGT1A6: Life Technologies and Expression Analysis (LTEA) Assay for UDP glucuronosyltransferase (UGT1A6) using HepaRG (AID 2283539). The conditions noted are these: mRNA level, 48 h; actives raise or lower the signal. Put shortly: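 Measures mRNA change in HepaRG hepatic cells exposed 48 h to chemicals (eight-point, maximum 100 uM, 0.5% DMSO vehicle) in serum-free induction medium. Expression normalized to endogenous controls; DMSO served as negative control and baseline.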

A short description of test [16]: LTEA_HepaRG_LDH_cytotoxicity: Cytotoxicity Assessment in the Life Technologies and Expression Analysis (LTEA) Assay (AID 2283563; active means hit-call score of the fitted dose curve at least 0.9, where 1 is the maximum). Put shortly:
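Spent-medium LDH after 48 h chemical exposure of HepaRG cells in serum-free induction medium; eight concentrations, half-log dilutions from 100 uM, duplicate wells, fitted upward relative to 0.5% DMSO.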

Test [17] can be described thus: ATG_XTT_Cytotoxicity: Cytotoxicity Assessment in the Attagene TRANS-FACTORIAL HepG2 Assay (AID 2283584; active means hit-call score of the fitted dose curve at least 0.9, where 1 is the maximum). Put shortly:
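24 h chemical exposure of reporter-transfected HepG2; XTT signal loss vs DMSO indicates cytotoxicity.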

Read-out in test [18]: X-box binding protein 1 (XBP1), XBP1 (gene 7494)
The experiment in a line: LTEA_HepaRG_XBP1: Life Technologies and Expression Analysis (LTEA) Assay for X-box binding protein 1 (XBP1) using HepaRG (AID 2283540). Conditions: mRNA level, 48 h; actives raise or lower the signal. The essentials: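 Eight concentrations (half-log, highest 100 uM, 0.5% DMSO) tested in duplicate on HepaRG cells over 48 h in serum-free induction medium; qRT-PCR of XBP1 normalised to ACTB, GAPDH, POLR2A.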

Read-out in test [19]: Thyroid Hormone Responsive (THRSP), THRSP (gene 7069)
Put plainly: LTEA_HepaRG_THRSP: Life Technologies and Expression Analysis (LTEA) Assay for Thyroid Hormone Responsive (THRSP) using HepaRG (AID 2283536). Conditions: mRNA level, 48 h; actives raise or lower the signal. The essentials: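 THRSP transcript quantified by Fluidigm qRT-PCR against three housekeeping genes after 48 h chemical exposure of HepaRG cells in serum-free induction medium; eight-point half-log series, top 100 uM, 0.5% DMSO vehicle, duplicate wells.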

The structures appear in SMILES notation. Results filed as inconclusive are left out. Calls of active or inactive are those of the source. How the source made its calls, unless noted: active means hit-call score of the fitted dose curve at least 0.9, where 1 is the maximum; inactive means score below 0.9.

Nuclear factor erythroid 2-related factor 2 (Homo sapiens), sequence (Q16236 whole entry, looked up): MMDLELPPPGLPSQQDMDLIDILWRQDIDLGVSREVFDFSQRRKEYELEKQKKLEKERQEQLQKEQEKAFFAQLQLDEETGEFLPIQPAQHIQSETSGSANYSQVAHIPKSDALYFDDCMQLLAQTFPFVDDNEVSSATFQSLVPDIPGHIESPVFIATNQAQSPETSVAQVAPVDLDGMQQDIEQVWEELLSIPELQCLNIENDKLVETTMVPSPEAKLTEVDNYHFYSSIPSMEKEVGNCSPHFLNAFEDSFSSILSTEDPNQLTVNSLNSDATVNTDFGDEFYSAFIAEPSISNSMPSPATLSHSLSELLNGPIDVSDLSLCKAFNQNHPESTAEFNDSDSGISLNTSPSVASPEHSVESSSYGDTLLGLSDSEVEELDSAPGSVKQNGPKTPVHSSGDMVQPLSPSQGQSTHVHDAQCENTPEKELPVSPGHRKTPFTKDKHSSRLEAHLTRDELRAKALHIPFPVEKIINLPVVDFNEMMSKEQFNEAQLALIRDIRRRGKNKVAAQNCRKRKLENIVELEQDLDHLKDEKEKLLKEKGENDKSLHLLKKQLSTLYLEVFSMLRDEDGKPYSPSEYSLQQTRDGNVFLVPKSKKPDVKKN
Signal transducer and activator of transcription 3 (Homo sapiens), sequence (P40763 whole entry, looked up): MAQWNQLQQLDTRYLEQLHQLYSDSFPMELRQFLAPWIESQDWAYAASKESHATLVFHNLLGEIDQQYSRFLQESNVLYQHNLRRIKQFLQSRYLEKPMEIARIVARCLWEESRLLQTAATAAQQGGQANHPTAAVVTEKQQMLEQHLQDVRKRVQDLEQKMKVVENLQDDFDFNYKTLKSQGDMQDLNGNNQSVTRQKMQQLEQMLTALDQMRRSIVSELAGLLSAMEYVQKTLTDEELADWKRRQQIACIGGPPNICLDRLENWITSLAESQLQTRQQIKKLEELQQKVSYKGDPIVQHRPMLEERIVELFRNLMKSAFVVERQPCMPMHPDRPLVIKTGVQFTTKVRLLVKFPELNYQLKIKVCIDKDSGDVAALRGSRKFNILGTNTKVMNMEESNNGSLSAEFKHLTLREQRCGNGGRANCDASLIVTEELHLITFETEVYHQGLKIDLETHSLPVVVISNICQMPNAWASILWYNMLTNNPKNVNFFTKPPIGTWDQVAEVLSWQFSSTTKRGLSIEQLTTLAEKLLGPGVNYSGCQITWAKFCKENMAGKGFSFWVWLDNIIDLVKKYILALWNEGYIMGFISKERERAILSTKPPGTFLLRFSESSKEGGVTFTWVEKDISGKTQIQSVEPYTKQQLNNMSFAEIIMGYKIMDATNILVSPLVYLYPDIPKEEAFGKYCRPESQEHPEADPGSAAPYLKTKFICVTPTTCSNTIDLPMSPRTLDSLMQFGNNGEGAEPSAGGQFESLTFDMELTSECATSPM
Cellular tumor antigen p53 (Homo sapiens), sequence (P04637 whole entry, looked up): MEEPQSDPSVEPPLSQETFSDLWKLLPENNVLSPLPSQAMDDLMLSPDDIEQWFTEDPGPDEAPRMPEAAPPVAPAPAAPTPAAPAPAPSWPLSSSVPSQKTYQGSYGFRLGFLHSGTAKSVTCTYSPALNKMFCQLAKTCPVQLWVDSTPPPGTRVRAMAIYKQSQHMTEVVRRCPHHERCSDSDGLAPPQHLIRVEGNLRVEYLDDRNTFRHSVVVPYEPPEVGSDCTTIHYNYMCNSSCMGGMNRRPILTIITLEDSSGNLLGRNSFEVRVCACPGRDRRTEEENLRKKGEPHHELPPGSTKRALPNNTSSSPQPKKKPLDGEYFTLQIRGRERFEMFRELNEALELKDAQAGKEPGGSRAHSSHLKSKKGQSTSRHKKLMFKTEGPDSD

For the compound `CC(C)=CCCC(C)=CC=O`, the outcome in test [1], in test [2], in [3], in test [4], in test [5] and in test [6] was inactive. Also, the outcome was “inactive” in test [7]; “inactive” in test [8]; “inactive” in test [9]; “inactive” in test [10]; “inactive” in [11]; “inactive” with TIMP1, TIMP1 (gene 7076). Also, the compound was called inactive in [12], in test [13], in [14], in test [15], in test [16] and in [17].

Regarding `CC(=O)c1ccc2c(c1)[C@H](NC(=O)c1ccc(F)cc1)[C@@H](O)C(C)(C)O2`, the compound was called inactive in test [1], in test [2], in test [3], in test [4], in test [5] and in test [6]. In addition, the outcome in test [7] is “inactive”; in test [8], “inactive”; in test [9] it was “inactive”; in test [10] it was “inactive”; in test [11] it was “inactive”; with TIMP1, TIMP1 (gene 7076) it was “inactive”. In addition, the compound was classed as inactive in [12], in [13], in [15], in [18] and in [16]. Besides, in test [14], the AC50 was 22.6 µM (active).

In the case of `CC1(C)C(=O)N(Br)C(=O)N1Br`, the compound was classed as inactive in [1], in test [2], in test [3], in test [4], in test [5] and in [6]. In addition, the outcome in test [7] is “inactive”; in test [8] it was “inactive”; in [9], “inactive”; in test [10] it was “inactive”; in test [11], “inactive”; in the test with TIMP1, TIMP1 (gene 7076), “inactive”. Besides, the call in test [12], in test [19], in test [13], in test [15], in test [18] and in test [16] was inactive. The call in [17] was inactive. Besides, the AC50 in test [14] was 21.4 µM (active).
